# The campaign covered roughly 130,000 compounds. About 550 (0.42%) were called active. About 4% were inconclusive and are not listed. Calls come from the whole dose curve; as a rule, active = well fitted inhibition curve with a large enough effect; inconclusive = small, poorly fitted or top-dose-only effect, or effect the other way; inactive = flat fitted curve, though single readings scatter. This excerpt belongs to a sample that is enriched for actives.
# Assay: qHTS Assay for Inhibitors of the ERK Signaling Pathway using a Homogeneous Screening Assay; Stimulation with EGF; note: nearly all actives have a fitted effect of over 55% in size;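 for activity change, negative = inhibition: plate controls were stimulated vehicle wells for no effect and unstimulated vehicle basal for full effect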
# Settings: HEK293-V1b, EGF-stimulated phospho-ERK AlphaScreen; series mostly up to 11.5 µM; activity change, negative = inhibition: at the top concentration
# In short: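 HEK293 cells stably expressing V1b receptor, serum-reduced (1% FBS) overnight, pretreated 30 min with compound, then stimulated 5 min with 25 nM EGF; phospho-ERK detected by AlphaScreen SureFire. AC50 from Hill fits, normalized to DMSO and EGF.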
# Potency is the fitted concentration of half-maximal effect.
Structure (SMILES),"activity change, negative = inhibition",Potency
O=S(=O)(Nc1n[nH]c(C(F)(F)F)n1)c1ccccc1,-7.29% [at 57.5 µM] (inactive),–
Cc1cccc(-n2c(Cc3cc(=O)[nH]c(=O)[nH]3)nnc2SCC(=O)Nc2cccc(C(F)(F)F)c2)c1,6.29% (inactive),–
CCNc1nc(-c2cc3ccccc3o2)cs1,-4.57% (inactive),–
Cc1nn(CC(=O)N/N=C/c2ccc(F)cc2)c(C)c1[N+](=O)[O-],-5.16% [at 57.5 µM] (inactive),–
CSc1ccccc1C(=O)NCc1ccccc1,-3.76% (inactive),–
CN(C)S(=O)(=O)c1ccc(Cl)c(NC(=O)COC(=O)CC(NC(N)=O)c2ccc(Cl)cc2)c1 (centres undefined),9.73% [at 57.5 µM] (inactive),–
Cc1cccc(N=Nc2c(C)[nH]n(-c3ccccc3)c2=O)c1,–,7.08 µM (active)
CC(C)(C)NC(=O)NCc1ccco1,4.86% [at 57.5 µM] (inactive),–
COC(=O)C1=C(N)Oc2cc(C)[nH]c(=O)c2C1c1ccc(Cl)cc1 (centres undefined),-16.6% [at 57.5 µM] (inactive),–
COCCN(CCOC)C(=S)Nc1ccccc1Cl,24.8% (inactive),–
Cc1ccc(S(=O)(=O)N2CCN(C(=O)COC(=O)c3c(C)noc3C)CC2)c(C)c1,-0.545% [at 57.5 µM] (inactive),–
CCCn1nc(Oc2nc(NC(C)C)nc(N(C)C)n2)ccc1=O,-6.22% (inactive),–
O=C(CNC(=O)COc1ccccc1)NCCc1ccccn1,-0.794% (inactive),–
O=C1CC(c2c(F)cccc2Cl)C(n2cncn2)C(O)=C1C1NCCc2ccccc21 (centres undefined),-2.18% (inactive),–
O=C(/C=C/c1ccccc1)Oc1coc(CSc2ncccn2)cc1=O,2.15% (inactive),–
CCC(C)N1C(=S)SC(C)(C)C1N(O)C(=O)NC1CCCCC1 (centres undefined),-10.1% [at 57.5 µM] (inactive),–
Cc1[nH]n(C)c(=O)c1N=Nc1ccc(S(C)(=O)=O)cc1,-9.46% [at 57.5 µM] (inactive),–
CCOc1ccc(/C=C(/NC(=O)c2ccccc2)C(=O)NCCC(=O)O)cc1,-5.71% (inactive),–
CCC(=O)OCCNc1nc(-c2ccccc2)nc2ccccc12,8.44% (inactive),–
CCOC(=O)c1ccccc1NS(=O)(=O)c1ccc(OC)cc1,12.6% (inactive),–
CN(C)S(=O)(=O)c1ccc(C(=O)NCC(C)(C)N2CCOCC2)cc1,-14.2% [at 57.5 µM] (inactive),–
NS(=O)(=O)c1cccc(NC(=O)CSc2nc3ccccc3n2-c2ccccc2)c1,-7.08% (inactive),–
Oc1oc(-c2ccccc2Br)nc1/C=N/c1ccccn1,11% (inactive),–
Cc1noc(C)c1COC(=O)COc1ccc(-c2ccccc2)cc1,3.01% [at 57.5 µM] (inactive),–
O=C(CN1CCN(c2ccc(Cl)cc2)CC1)NCc1cccs1,-13.5% (inactive),–

Structure (SMILES),"activity change, negative = inhibition",Potency
Clc1ccc(Nc2ncnc3c2nnn3Cc2ccccc2)cc1,5.96% [at 57.5 µM] (inactive),–
CC(C)C1Nc2c(C(=O)O)cccc2C(Nc2ccccc2C(=O)O)C1(C)C (centres undefined),1.59% (inactive),–
COc1ccc(NC(=O)N2CCC(Cc3ccccc3)CC2)cc1,-15.1% (inactive),–
O=C(CN1CCCC1)N1CCN(c2ccccc2)CC1,5.85% (inactive),–
Cc1cc(C)nc(S/C=C/C(=O)c2ccccc2)n1,–,22.4 µM (active)
CC(=O)Oc1c2c(c3c(c1CC=C(C)C)O[C@@]14C(=CC5CC1C(C)(C)OC4(C/C=C(\C)C(=O)O)C5=O)C3=O)OC(C)(CCC=C(C)C)C=C2 (some centres undefined),–,25.1 µM (active)
Cc1nn(-c2ccccc2)c(C)c1/C=C/C(=O)OC(C)C(N)=O (centres undefined),-1.64% (inactive),–
O=C(NCC(=O)N(CC1CCCO1)C(C(=O)NC1CCCCC1)c1ccccc1)c1ccco1 (centres undefined),-4.65% (inactive),–
Cc1cc(OCCCC(=O)NCCN2C(=O)S/C(=C\c3cccnc3)C2=O)ccc1Cl,5.87% (inactive),–
COc1ccc(Cl)cc1C(=O)NNC(=O)c1nc2nc(C)cc(C)n2n1,-1.38% [at 57.5 µM] (inactive),–
CN(c1ccccc1)S(=O)(=O)c1ccc(Cl)c(C(=O)OCC(=O)N2CCOCC2)c1,-4.38% (inactive),–
CCN(CC)CCCSc1nc2ccccc2s1,-6.48% (inactive),–
NC(=O)COc1ccc(NC(=O)c2ccccc2-c2ccccc2)cc1,-15.3% (inactive),–
CN(CCc1cn[nH]c1)C(=O)CC1C(=O)NCCN1Cc1cccc(Oc2ccccc2)c1 (centres undefined),-15.3% (inactive),–
CCN(CC)CCCN=Cc1c(O)n(-c2ccc(C)cc2)c(=O)c2ccccc12,-15.5% [at 57.5 µM] (inactive),–
CC1=NNC(=O)C1CCC(=O)N/N=C(\C)c1ccc(Cl)cc1 (centres undefined),-12.6% [at 57.5 µM] (inactive),–
CCOC(=O)c1c(C)oc(C)c(C(=O)OCC)c1=O,0.8% [at 57.5 µM] (inactive),–
O=C(NCc1cccs1)c1cc(-c2ccccn2)nc2ccc(Br)cc12,8.18% (inactive),–
CCOC(=O)CN(C(=O)COc1nc(-c2ccccc2)cc(C)c1C#N)c1ccc(F)cc1,3.15% [at 57.5 µM] (inactive),–
Cc1ccc(C(=O)Nc2nc(N)n(-c3ccccc3)n2)cc1,3.9% [at 57.5 µM] (inactive),–
CCNC(=O)c1ccc(OCC(=O)Nc2ccc(F)cc2)c(OC)c1,-6.79% [at 57.5 µM] (inactive),–
Cc1nn(CCOc2ccc(Br)cc2)c(C)c1[N+](=O)[O-],-8.51% (inactive),–
N#C/C(=C\N1CCOCC1)S(=O)(=O)c1ccc(Cl)cc1,-6.91% [at 57.5 µM] (inactive),–
Cc1cc(=O)oc2c(C(=O)c3ccccc3)c(OCC(N)=O)ccc12,1.12% [at 57.5 µM] (inactive),–
CC(=O)N(OCc1ccc(OC(C)C)c(Cl)c1)C(C)=O,3.04% [at 57.5 µM] (inactive),–

Structure (SMILES),"activity change, negative = inhibition",Potency
Oc1ccc(N=Cc2c(O)ccc3ccccc23)cc1,-7% [at 57.5 µM] (inactive),–
CN(C)CCCn1c(SCCN2C(=O)c3ccccc3C2=O)nc2ccccc2c1=O,-9.18% (inactive),–
Cc1nc2cc(NC(=O)Nc3cccc(F)c3)ccc2n1C,-11.2% [at 57.5 µM] (inactive),–
Cn1nnc(NC(=S)NC(=O)c2ccccc2)n1,-2.19% [at 57.5 µM] (inactive),–
COC(OC)c1ccnc(SCc2ccccc2Cl)n1,-7.52% [at 57.5 µM] (inactive),–
O=C(CCNc1n[nH]c(=O)[nH]c1=O)N/N=C\c1ccc(Br)cc1,4.1% [at 57.5 µM] (inactive),–
O=C(Nc1ccccc1Cl)/C(Cl)=C(\Cl)S(=O)c1ccccc1 (centres undefined),–,31.6 µM (active)
O=C(NNC(=O)c1cnccc1C(F)(F)F)c1ccc(Cl)cc1,-8.71% [at 57.5 µM] (inactive),–
CC(=O)Nc1ccc(S(=O)(=O)Nc2nc(-c3ccc(C(C)(C)C)cc3)cs2)cc1,-2.35% (inactive),–
CN(Cc1nc(-c2cnccn2)no1)Cc1n[nH]c2c1CCCCC2,3.06% [at 57.5 µM] (inactive),–
CC1CCCCC1NC(=O)CO/N=C/c1ccc(OC(F)F)cc1 (centres undefined),-9.33% (inactive),–
O=C(COC(=O)c1ccc(Cl)nc1)NCc1cccs1,-3.16% (inactive),–
Cc1cccc(N2CCN(Cc3nc(C4CC4)no3)CC2)n1,2.16% [at 57.5 µM] (inactive),–
O=C(NNC(=O)c1ccc(Cl)cc1Cl)c1cccs1,4.42% (inactive),–
O=C(COC(=O)c1ccc(S(=O)(=O)Nc2ccccc2)cc1)NCC1CCCO1 (centres undefined),12.7% [at 57.5 µM] (inactive),–
N#C/C(=C\c1ccccc1C(F)(F)F)C(=O)Nc1ccccc1F,-4.8% (inactive),–
Cc1c(Cc2ccccc2)c(=O)oc2cc(OCC(N)=O)ccc12,-6.39% (inactive),–
Nc1nnc(SCn2nnc3ccccc3c2=O)s1,-7.57% (inactive),–
Brc1ccc(Nc2c3c(nc4ncnn24)CCC3)cc1,–,25.1 µM (active)
O=C(O)/C=C/c1ccc2c(c1)OCCO2,-8.38% [at 57.5 µM] (inactive),–
CC1(C)CC(N(Cc2ccccc2)C(=O)Cc2ccccc2)CCO1 (centres undefined),9.74% (inactive),–
CN=C1C=C/C(=N/N=c2\ccn(O)cc2C)C=C1C,–,17.8 µM (active)
COC(=O)Cc1ccc(Oc2ncc(C(F)(F)F)cc2Cl)cc1,1.69% (inactive),–
O=C(NNC(=O)c1ccccc1[N+](=O)[O-])Nc1ccccc1C(F)(F)F,-11% (inactive),–

# From PubChem BioAssay AID1454 (National Center for Advancing Translational Sciences (NCATS), 2008)
